From PubChem BioAssay AID1456 (Vanderbilt High Throughput Screening Facility, 2008) come the findings set out here.

Screen size: about 190,000 compounds; about 4,100 (2.2%) were called active. The sample holds actives, similar compounds and a random draw of the others, so the mix is not that of the screen.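 Rule for the calls: active = thallium flux slope and its plate-corrected score both differing from the plate sample mean at a set confidence after two filtering rounds, in either direction; inactive = the rest.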

Chain of Solute carrier family 12 member 5 (Homo sapiens) (Q9H2X9 whole entry, looked up): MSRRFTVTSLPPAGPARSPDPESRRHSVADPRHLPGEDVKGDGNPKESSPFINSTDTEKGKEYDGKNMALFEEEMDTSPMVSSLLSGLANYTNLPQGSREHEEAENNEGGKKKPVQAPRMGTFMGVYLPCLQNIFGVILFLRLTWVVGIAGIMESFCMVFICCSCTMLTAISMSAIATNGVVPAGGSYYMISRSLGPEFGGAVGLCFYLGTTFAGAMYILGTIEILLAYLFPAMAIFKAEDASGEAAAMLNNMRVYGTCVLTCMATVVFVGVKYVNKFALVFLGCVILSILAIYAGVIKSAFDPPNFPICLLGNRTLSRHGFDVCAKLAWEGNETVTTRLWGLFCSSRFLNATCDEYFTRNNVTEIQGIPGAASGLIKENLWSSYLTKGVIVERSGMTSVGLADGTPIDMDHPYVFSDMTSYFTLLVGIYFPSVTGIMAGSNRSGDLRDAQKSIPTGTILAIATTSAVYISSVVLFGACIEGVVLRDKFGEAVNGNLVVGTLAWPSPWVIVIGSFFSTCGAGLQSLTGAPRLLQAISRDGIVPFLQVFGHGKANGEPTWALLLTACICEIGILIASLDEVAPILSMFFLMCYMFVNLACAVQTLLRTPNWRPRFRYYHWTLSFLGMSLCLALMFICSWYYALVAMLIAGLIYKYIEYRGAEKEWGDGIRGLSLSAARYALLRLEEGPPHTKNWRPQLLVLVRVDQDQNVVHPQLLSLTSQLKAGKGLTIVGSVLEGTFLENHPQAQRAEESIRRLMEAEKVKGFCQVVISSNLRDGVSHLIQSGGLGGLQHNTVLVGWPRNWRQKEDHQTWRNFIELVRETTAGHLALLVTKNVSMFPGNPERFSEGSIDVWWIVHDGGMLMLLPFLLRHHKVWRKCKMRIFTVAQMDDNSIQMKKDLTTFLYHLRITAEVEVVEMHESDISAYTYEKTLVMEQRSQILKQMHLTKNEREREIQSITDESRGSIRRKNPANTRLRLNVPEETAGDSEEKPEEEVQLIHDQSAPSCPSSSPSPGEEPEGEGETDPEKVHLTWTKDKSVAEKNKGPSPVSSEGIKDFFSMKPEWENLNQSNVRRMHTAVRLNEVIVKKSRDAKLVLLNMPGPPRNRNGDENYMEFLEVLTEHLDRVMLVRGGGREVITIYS

The assay concerns the target Solute carrier family 12 member 5 (Homo sapiens) (UniProt Q9H2X9). Nature of the assay: KCC2 cotransporter modulators, thallium flux, primary screen, cell-based, HEK293 KCC2, FluoZin-2 fluorescence, MLSMR (AID 1456).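 Note: slope of fluorescence scaled to starting intensity during 10 to 20 s after thallium.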 To be noted: KCC2 cells, thallium flux FluoZin-2 fluorescence; at 10 µM.
On to `CC(OC(=O)c1ccccc1N1C(=O)C2C3CCC(C3)C2C1=O)C(=O)c1ccccc1` (centres undefined), for which the B-score of Tl+ flux slope (higher = more flux/activation; lower = inhibition) is 0.138 (inactive).
For `Cc1sc2ncnc(Sc3nc4ccccc4s3)c2c1C`, the B-score of Tl+ flux slope (higher = more flux/activation; lower = inhibition) is 2.96 (active).
The same measure for `Cc1ccc(C(=O)Nc2nc(N)n(-c3ccccc3)n2)cc1`: 0.00295 (inactive).
Consider `O=C(Nc1ccc2nccnc2c1)c1ccco1`, for which the B-score of Tl+ flux slope (higher = more flux/activation; lower = inhibition) is 0.0364 (inactive).
The same measure for `Fc1ccccc1/C=N/n1c(-c2cccnc2)n[nH]c1=S`: -0.286 (inactive); for `COc1ccc(Oc2c(Cl)cnn(-c3ccccc3)c2=O)cc1`: -3.99 (active); for `COc1cccc(NC(=O)c2ccc(S(=O)(=O)N(C)C)cc2)c1`: 1.09 (inactive).
With `O=C(CCCOc1ccc(Cl)cc1Cl)NNC(=O)C1CCC1` the figure was -0.669 (inactive); with `COc1ccc(Cl)cc1NC(=O)CN(C)C(=O)CNC(=O)C12CC3CC(CC(C3)C1)C2`, 0.0604 (inactive).
For the compound `O=C(OCN1C(=O)c2ccccc2C1=O)/C(=C\c1ccco1)NC(=O)c1ccccc1`, the B-score of Tl+ flux slope (higher = more flux/activation; lower = inhibition) was 0.982 (inactive).
`COc1cc(NC(=O)c2ccccc2NS(=O)(=O)c2ccc(Cl)s2)cc(OC)c1`: the B-score of Tl+ flux slope (higher = more flux/activation; lower = inhibition) is -5.32 (active).
With `O=c1c2ccccc2[nH]c(=S)n1CCN1CCC(=C(c2ccc(F)cc2)c2ccc(F)cc2)CC1`, the B-score of Tl+ flux slope (higher = more flux/activation; lower = inhibition) was 8.36 (active).
Regarding `O=C(Nc1ccc(Cl)cc1)Nc1ccc(C(=O)N2CCOCC2)cc1`, the B-score of Tl+ flux slope (higher = more flux/activation; lower = inhibition) was 0.868 (inactive).
With `O=C(NCc1cccnc1)C(=O)Nc1nc(-c2ccccc2)cs1` the figure was -0.384 (inactive).
The same measure for `CCOC(=O)c1c(NC(=S)Nc2ccccc2C)sc2c1CCC2`: -0.787 (inactive); for `Cn1nccc1NC(=O)Nc1ccc(OC(F)(F)F)cc1`: -0.213 (inactive); for `O=C(CCCn1c(SCC(=O)c2ccccc2)nc2ccccc2c1=O)NCC1CCCO1` (centres undefined): -0.113 (inactive).
The same measure for `c1ccc(-c2nnc3n2NC(c2ccc4c(c2)OCO4)S3)cc1` (centres undefined): 17.9 (active).
As to `CCNC(=S)N1CCN(C(=O)c2ccco2)CC1`, the B-score of Tl+ flux slope (higher = more flux/activation; lower = inhibition) is 0.133 (inactive).
The same measure for `CCOC(=O)c1ccccc1N1C(=O)C2Sc3[nH]c(=O)sc3C(/C=C/c3ccccc3)C2C1=O` (centres undefined): -6.82 (active); for `O=C(O)c1cccnc1Sc1ncnc2sc3c(c12)CCC3`: 2.47 (inactive).
The same measure for `O=c1[nH]nc(CSCc2ccccc2Cl)[nH]1`: 1.48 (inactive); for `Cc1ccc(Cl)c(OCC(=O)NN2CCN(C)CC2)c1`: 0.242 (inactive).
The same measure for `COc1ccc([N+](=O)[O-])cc1NC(=O)COC(=O)/C=C/c1ccco1`: -3.66 (active); for `CN(C)C(=O)c1nc2ccc(Cl)cn2c1CNCc1cccc(OC(F)(F)F)c1`: -0.562 (inactive); for `Cc1cccc(C(=O)OCC(=O)NCC(C)C)c1O`: -0.558 (inactive).
Regarding `O=C(NNS(=O)(=O)c1ccccc1C(F)(F)F)c1cc2ncc(C(F)(F)F)cc2s1`, the B-score of Tl+ flux slope (higher = more flux/activation; lower = inhibition) is -0.726 (inactive).
On to `COc1ccc(C(=O)NNc2cc(C)nc(NNC(=O)c3ccc(OC)cc3)n2)cc1`, for which the B-score of Tl+ flux slope (higher = more flux/activation; lower = inhibition) was -0.94 (inactive).
As to `CC1CCCC(C)N1CCCNC(=O)c1cc2c(=O)n(C)c3ccccc3c2n1C` (centres undefined), the B-score of Tl+ flux slope (higher = more flux/activation; lower = inhibition) is -1.27 (inactive).
Regarding `NNC(=O)c1ccc(COCC(F)(F)C(F)F)cc1`, the B-score of Tl+ flux slope (higher = more flux/activation; lower = inhibition) is 0.0302 (inactive).
Consider `COC(=O)c1c(-c2cccs2)csc1NC(=O)CSc1ncnc2sc(C)c(C)c12`, for which the B-score of Tl+ flux slope (higher = more flux/activation; lower = inhibition) was 0.971 (inactive).
The same measure for `COc1ccc(Cl)cc1NC(=O)CCN1CCOCC1`: -0.478 (inactive); for `NC(=S)N/N=C/c1coc2cc(Cl)ccc2c1=O`: 1.23 (inactive); for `CCCCCCCC(=O)OC(CN1CCCCCC1)CN1CCCC1=O` (centres undefined): -0.767 (inactive).
As for `O=[N+]([O-])c1c(NCCO)cc(Sc2nc3ccccc3s2)c2nonc12`, the B-score of Tl+ flux slope (higher = more flux/activation; lower = inhibition) was 5.33 (active).
The same measure for `COc1ccc(-c2nn(C)c(=O)c3ccccc23)cc1CNC(=O)C1CCCCC1`: -0.0309 (inactive); for `O=C(Nc1cccnc1)c1cc([N+](=O)[O-])ccc1Cl`: -0.0312 (inactive).
As for `COC(=O)c1scc(C)c1NC(=O)CSc1ccc(Cl)cc1`, the B-score of Tl+ flux slope (higher = more flux/activation; lower = inhibition) is -1.21 (inactive).
Turning to `CSC1=NCCN1C(=O)Cc1cccc2ccccc12`, the B-score of Tl+ flux slope (higher = more flux/activation; lower = inhibition) was 0.183 (inactive).
In the case of `O=C(CS(=O)(=O)c1ccc(C(F)(F)F)cn1)NNC(=O)c1ccccc1`, the B-score of Tl+ flux slope (higher = more flux/activation; lower = inhibition) is -0.101 (inactive).
The same measure for `Cc1ccc(COc2ccc(C(=O)NN)cc2)cc1`: -0.198 (inactive); for `Cc1cc([N+](=O)[O-])nn1Cc1ccc(F)cc1`: -0.826 (inactive).
As for `CC(C)CNC(=O)COC(=O)/C=C/c1ccco1`, the B-score of Tl+ flux slope (higher = more flux/activation; lower = inhibition) is 0.238 (inactive).
The same measure for `NC(=O)NC(=O)CSc1nc2cc([N+](=O)[O-])ccc2n1-c1cccc(C(F)(F)F)c1`: 6.95 (active); for `Cc1ccc(S(=O)(=O)N(CC(=O)N2CCc3ccccc3C2)c2cccc(Cl)c2)cc1`: -1.52 (inactive).
With `O=C(Nc1ccc([N+](=O)[O-])cc1)C1CC12CCC2` (centres undefined) the figure was -0.552 (inactive); with `O=C(Nc1nnc(C2CC2)s1)C1=NN(C2CCS(=O)(=O)C2)C(=O)CC1` (centres undefined), 0.0275 (inactive).
On to `CC1CCN(Cc2nc(-c3ccc(Cl)cc3)no2)CC1`, for which the B-score of Tl+ flux slope (higher = more flux/activation; lower = inhibition) is -0.00541 (inactive).
With `N#Cc1nc(Cc2ccccc2)oc1NCCc1ccccc1` the figure was -4.49 (active).
Take `Nc1nnn(CC(=O)N/N=C/c2ccc(O)cc2)n1`: the B-score of Tl+ flux slope (higher = more flux/activation; lower = inhibition) was 0.292 (inactive).
The same measure for `O=C(O)CSCc1nc2ccccc2s1`: 0.175 (inactive).
Turning to `COc1ccc(NC(=O)COC(=O)c2ccc(NS(=O)(=O)/C=C/c3ccccc3)cc2)cc1`, the B-score of Tl+ flux slope (higher = more flux/activation; lower = inhibition) was 4.56 (active).
The same measure for `Cn1c(SCC(=O)N2CCOCC2)nnc1-c1ccc2ncccc2c1`: -0.0283 (inactive); for `COc1cc(/C=C2/C(=O)ON=C2C)ccc1OCc1cccc(F)c1`: 0.0292 (inactive); for `CN(C)c1ccc(/C=C2\NC(=S)N(Cc3ccccc3)C2=O)cc1`: 2.56 (inactive).
The same measure for `CC(O)c1nc2c(c(=O)n(C)c(=O)n2C)n1C` (centres undefined): 0.852 (inactive); for `CCn1c(O)c(N=NC(=O)c2cccc(S(=O)(=O)N3CCCCC3)c2)c2ccccc21`: -0.0952 (inactive).
The same measure for `Cc1ccccc1Nc1nnc(SCC(=O)c2cc3ccccc3o2)s1`: -2.32 (inactive).
In the case of `C/C(=N\NC(=S)NC1CCCCC1)c1ccc(C)o1`, the B-score of Tl+ flux slope (higher = more flux/activation; lower = inhibition) is 13.6 (active).
The same measure for `COc1ccc(N(Cc2ccccc2)S(=O)(=O)c2cccc(C(=O)O)c2)cc1`: -1.07 (inactive).
With `CCc1cc(-c2n[nH]c(=S)n2CC(C)C)cs1` the figure was 8.35 (active); with `Clc1cccc(N=C2NN=C(c3ccc4c(c3)OCCO4)CS2)c1`, 1.95 (inactive).
Turning to `Cc1cc2cc(CN(Cc3cccs3)Cc3nnnn3CC3CCCO3)c(=O)[nH]c2cc1C` (centres undefined), the B-score of Tl+ flux slope (higher = more flux/activation; lower = inhibition) is -1.28 (inactive).
For the compound `CCN(CC)S(=O)(=O)c1cccc(C(=O)Nc2ccccc2)c1`, the B-score of Tl+ flux slope (higher = more flux/activation; lower = inhibition) was 0.179 (inactive).
In the case of `O=C(O)CCC(=O)Nc1nc2ccc([N+](=O)[O-])cc2s1`, the B-score of Tl+ flux slope (higher = more flux/activation; lower = inhibition) was -0.905 (inactive).
The same measure for `CC1CN(/C=C/C(=O)C(F)(F)F)CC(C)O1` (centres undefined): 1.01 (inactive); for `CCn1c(SCc2ccccc2)nc2c(c1=O)SCC2`: -2.99 (active).
Regarding `CC(=O)Nc1ccc(C(=O)/C=C/c2ccc[nH]2)cc1`, the B-score of Tl+ flux slope (higher = more flux/activation; lower = inhibition) is 0.0206 (inactive).
Consider `COc1cccc(C(=O)n2ccc(-c3cccs3)n2)c1`, for which the B-score of Tl+ flux slope (higher = more flux/activation; lower = inhibition) is 0.604 (inactive).
